CYP2C9 inh = blockers of cytochrome P450 2C9 activity – biochemical, luminescence, ADME assay, primary screen. CYP2C9 Supersomes, luciferin-H conversion. inhibition, % at 5 µM. P11712. 20% of 96,000 active;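 active = blocking of liver enzyme CYP2C9 beyond about 50% at 5 µM, limit read from the data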
Target sequence (P11712 whole entry, looked up): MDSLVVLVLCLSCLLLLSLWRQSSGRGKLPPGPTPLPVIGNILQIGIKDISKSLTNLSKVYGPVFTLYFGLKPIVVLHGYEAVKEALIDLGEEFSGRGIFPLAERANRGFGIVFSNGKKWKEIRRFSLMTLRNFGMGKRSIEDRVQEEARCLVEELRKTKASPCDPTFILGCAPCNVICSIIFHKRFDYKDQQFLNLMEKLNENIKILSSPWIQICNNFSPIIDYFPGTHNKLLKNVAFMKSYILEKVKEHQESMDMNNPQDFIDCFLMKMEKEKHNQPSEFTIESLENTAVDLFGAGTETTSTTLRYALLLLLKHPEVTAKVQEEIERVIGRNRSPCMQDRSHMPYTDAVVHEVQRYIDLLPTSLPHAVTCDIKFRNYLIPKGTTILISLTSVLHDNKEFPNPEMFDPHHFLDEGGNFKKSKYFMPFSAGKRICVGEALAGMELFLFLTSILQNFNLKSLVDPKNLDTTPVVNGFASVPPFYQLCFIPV
CYP2C9 activ = human CYP2C9 activators, primary screen, biochemical, luminescence | recombinant CYP2C9, luciferin-H conversion; active compounds read high; factor 1 = untreated enzyme, 0 = blocked | activation factor at 5 µM | 1.4% of 96,000 active;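 active = activation factor of 2 or more for CYP2C9 at a 5 µM dose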;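 note: 0 = sulfaphenazole-blocked wells and 1 = vehicle-only wells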
CYP2C19 inhib = blockers of cytochrome P450 2C19 activity – biochemical, luminescence, ADME assay, primary screen. P33261. CYP2C19 Supersomes, luciferin-H EGE luminescence, 30 min. inhibition, % at 5 µM. 21% of 96,000 active. AID 778, 2007;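 active = CYP2C19 inhibition above a set limit at 5 µM in the primary screen, cut at about 50% in these data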;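 note: plate controls were negative control wells for no effect and 2.5 mM tranylcypromine positive control for full effect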
PLK1 inh = human PLK1 kinase inhibitors, primary screen, biochemical, TR-FRET. Serine/threonine-protein kinase PLK1 (Homo sapiens), P53350. recombinant PLK1 kinase, TR-FRET peptide phosphorylation. inhibition, % at 10 µM. 0.53% of 97,000 active. AID 619, 2007;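 active = inhibition of 50% or more in the single-concentration screen; inactive = inhibition below 50%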;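 note: 0% = DMSO max control and 100% = H-89 dihydrochloride min control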
Plk1 PBD FP = Plk1 polo box domain binding inhibitors, primary screen, biochemical, fluorescence polarization. 0.13% of 97,000 active. Plk1 PBD phosphopeptide binding. inhibition, %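 (tested at about 20 µM)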. Serine/threonine-protein kinase PLK1 (Homo sapiens), P53350; in the data active = inhibition above about 34%, passing the limit was not always enough
CYP2C19 activ = human CYP2C19 activators, primary screen, biochemical, luminescence; 96,000 tested, under 10 active; activation factor at 5 µM; Cytochrome P450 2C19 (Homo sapiens), P33261; recombinant CYP2C19, luciferin-H EGE luminescence; active compounds read high; 0 = fully inhibited enzyme, 1 = untreated enzyme;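 active = activation factor of at least 2 at 5 µM in the primary screen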;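 note: 0 = wells with 2.5 mM tranylcypromine and 1 = vehicle-only wells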
Numbers without * were called inactive; nt = not tested or not shown. Hits are enriched below; roughly 28% of the tested compounds scored in any of these assays.

SMILES	CYP2C9 inh	CYP2C9 activ	CYP2C19 inhib	PLK1 inh	Plk1 PBD FP	CYP2C19 activ
CCOc1ccccc1C(=O)N1CCCCC1C (stereo not given)	58*	0.4	69*	0	-29	0.3
COc1ccc2nc(NC(=O)CSc3nc(C)cc(C)n3)sc2c1	84*	0.2	90*	-7	-10	0.1
O=c1nc(-c2ccccc2)c2cc(Cl)ccc2[nH]1	10	0.9	-8	-16	-9	1.1
CC1(C)CC(=O)c2cc(OCC(=O)NCCCN3CCN(c4ccccc4F)CC3)ccc2O1	40	0.6	30	-9	7	0.7
COC(=O)CCC(=O)NC(=S)Nc1cc(Cl)ccc1Cl	53*	0.5	54*	-19	11	0.5
COC(=O)[C@H]1CCCN1C(=O)Nc1cccc(Oc2c(F)c(F)c(F)c(F)c2F)c1	nt	nt	nt	-1	-8	nt
O=C(c1ccc(F)cc1)N1CCC(O)(c2cccnc2)CC1	22	0.8	69*	-3	0	0.3
CCOC(=O)C1CCCN(C(=O)Cc2ccc(C)cc2)C1 (stereo not given)	48	0.5	14	8	-3	0.9
O=C(NC1CCCCC1)N1CCCc2ccccc21	14	0.9	53*	nt	nt	0.5
O=C(NCCc1ccc(F)cc1)c1cccs1	nt	nt	nt	-12	11	nt
COc1ccc(C(=O)CSc2nc(N)nc(SC)c2C#N)cc1	27	0.7	25	-22	9	0.8
CC1(C)Cc2ccccc2-c2nnc(SCC(=O)N3CCN(c4ccccc4)CC3)n21	62*	0.4	80*	-6	-29	0.2
CCc1nnc(NC(=O)c2ccc(S(=O)(=O)N3CCCc4ccccc43)cc2)o1	62*	0.4	1	-1	11	1
O=C(Nc1nc(=S)ss1)c1ccc(Cl)cc1Cl	94*	0.1	24	-7	-27	0.8
COc1ccc(-c2nnc(SC(C)C(=O)Nc3nccs3)n2Cc2ccccc2)cc1OC (stereo not given)	56*	0.4	44	-11	5	0.6
CCc1ccc2[nH]c(=O)c(CN(CCCO)C(=O)NCc3ccccc3)cc2c1	2	1	11	-19	-2	0.9
COC(=O)C1CCN(C(=O)COC(=O)Cn2cnnn2)CC1	-12	1.1	-17	0	-5	1.2
COc1ccc(CNC(=O)CCCCCn2c(SCC#N)nc3cc4c(cc3c2=O)OCO4)cc1	94*	0.1	48	nt	nt	0.5
CCOC(=O)Cc1csc(NC(=O)c2cccs2)n1	77*	0.2	88*	nt	nt	0.1
CCCCC(=O)Nc1ccc(NC(=O)CCCC)nc1	24	0.8	25	2	29	0.7
O=C1CC(c2cccs2)c2cc3c(cc2N1)OCCO3 (stereo not given)	71*	0.3	68*	-3	-18	0.3
CCn1c(=O)cc(OCC(=O)Nc2cccc(C)n2)c2ccccc21	-4	1	23	-2	-14	0.8
CCOC(=O)c1cccc(NC(=O)CSc2nnc(CNc3ccc(C)cc3)n2CC)c1	70*	0.3	66*	7	18	0.3
Cc1ccc(-c2nn3c(C)nnc3s2)cc1NCc1c(F)cccc1Cl	74*	0.3	68*	-3	-17	0.3
Cc1ccc(S(=O)(=O)N(C)Cc2nc(-c3ccc(Br)cc3)no2)cc1	-3	1	20	1	-36	0.8
SMILES	CYP2C9 inh	CYP2C9 activ	CYP2C19 inhib	PLK1 inh	Plk1 PBD FP	CYP2C19 activ
Cc1nc(NC(=O)CSc2ccccc2N)sc1C	76*	0.2	48	-12	13	0.5
COc1ccc(O)c(-c2cc(-c3cccc(Br)c3)n[nH]2)c1	61*	0.4	5	-3	12	0.9
COC(=O)C1=C(C)Nc2nnnn2C1c1ccc(Cl)cc1Cl (stereo not given)	43	0.6	56*	0	-6	0.4
O=C(NNc1cccc(Cl)n1)c1ccc(Cl)cc1Cl	-38	1.4	29	-4	-22	0.7
O=C1CCCC2=C1C(c1ccncc1)c1c(nc(SCc3ccccc3Cl)[nH]c1=O)N2 (stereo not given)	95*	0.1	85*	-19	-2	0.2
COc1nc(C)ccc1-c1noc(-c2ccncc2)n1	nt	nt	nt	-5	-20	nt
O=C(CCSc1nc(-c2ccc3c(c2)OCO3)cc(C(F)(F)F)n1)NCc1ccco1	65*	0.3	69*	-23	-13	0.3
NS(=O)(=O)c1ccc(CNC(=O)/C=C/c2c(Cl)cccc2Cl)cc1	-48	1.5	-9	-11	-27	1.1
CC1CN(C2CCN(C(=O)COc3ccc(Cl)cc3)CC2)CC(C)O1 (stereo not given)	3	1	9	-10	-5	0.9
Cn1c(-c2ccc(C=O)s2)nc2ccccc21	11	0.9	16	-9	-4	0.8
CCOc1ccc(-n2c(SCc3nc(-c4cccs4)no3)nnc2-c2ccncc2)cc1	94*	0.1	92*	-5	-11	0.1
O=C(c1cccc(S(=O)(=O)NCCOc2ccccc2)c1)N1CCN(c2ncccn2)CC1	87*	0.1	87*	-8	-7	0.1
CCN(CC)C(=O)CSc1nnc([C@@H](N)Cc2ccccc2)o1	-6	1.1	21	nt	nt	0.8
COc1ccc(NC(=O)c2ccccc2O)c(OC)c1	53*	0.5	60*	-3	-12	0.4
CCc1ccccc1NC1c2ccccc2C(=O)N1Cc1ccco1 (stereo not given)	15	0.8	0	nt	nt	1
Cc1ccc(N2CC(C(=O)Nc3cc(C)on3)CC2=O)cc1 (stereo not given)	18	0.8	18	-1	7	0.8
Fc1ccc2c(Cl)c(-c3nnc(-c4cccs4)o3)sc2c1	-15	1.2	-8	nt	nt	1.1
CC(C)c1nc2oc3c(NCC4CCCO4)ncnc3c2c2c1CCC2 (stereo not given)	42	0.6	30	-4	1	0.7
CN(C)c1nc(OCCNC(=O)COc2ccc(Cl)cc2Cl)nc(N2CCOCC2)n1	82*	0.2	50	-11	1	0.5
Cc1ccc(S(=O)(=O)N=Nc2c(O)[nH]c3ccccc23)cc1C	17	0.8	1	-3	-17	1
COc1ccccc1C1CC(c2ccccc2)Nc2ncnn21 (stereo not given)	37	0.6	87*	-13	3	0.1
Cn1c(SCC(=O)N/N=C/c2cccs2)nc2ccccc21	-101	2*	43	-15	4	0.6

From PubChem
